Measurements taken from paper PMC7862700, “An all-to-all approach to the identification of sequence-specific readers for epigenetic DNA modifications on cytosine”.

Tests used:
Experiment in all cases: DAPPL (digital affinity profiling via proximity ligation, sequencing); 10 mM Tris-HCl pH 7.5, 50 mM NaCl, 1 mM DTT, 4% glycerol, room temperature, 30 min; GST-TFs on glutathione beads, 16-mer random dsDNA library, 0.1% formaldehyde crosslink after washing; high values mean tight binding
FEV = molecular target: T1, FEV (Homo sapiens, UniProt Q99581 1-238); conditions: protein: recombinant; tags: N-terminal GST; dsDNA, one strand shown
T1 sequence: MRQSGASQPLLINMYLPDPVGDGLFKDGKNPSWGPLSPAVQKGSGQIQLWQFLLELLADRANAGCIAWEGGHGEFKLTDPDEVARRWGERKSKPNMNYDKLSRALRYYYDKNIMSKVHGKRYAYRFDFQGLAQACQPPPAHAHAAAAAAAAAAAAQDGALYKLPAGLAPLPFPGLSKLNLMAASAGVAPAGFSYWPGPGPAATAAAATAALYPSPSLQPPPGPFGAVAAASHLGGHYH
Outline: (§1)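 Pools were built from human transcription factors expressed in yeast as GST fusions, captured on glutathione beads and DNA-barcoded, along with a tag-only sample. Incubation with 200 nmole of a 16-mer random double-stranded DNA library lasted 30 min at room temperature in Tris/NaCl/DTT/glycerol buffer, and was followed by washing, 0.1% formaldehyde crosslinking, proximity ligation, PCR amplification and Illumina NextSeq500 sequencing. Binding signal is the quotient of each hexamer's read frequency for a factor and its frequency for the tag-only sample.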

ETV5 = ETV5 (Homo sapiens, UniProt P41161 1-510); conditions: protein: recombinant; tags: N-terminal GST; dsDNA, one strand shown
Outline: as §1

HSF1 = HSF1 (Homo sapiens, UniProt Q00613 1-529); conditions: protein: recombinant; tags: N-terminal GST; chain copies: 3; dsDNA, one strand shown
Outline: as §1

SPIC = molecular target: T2, SPIC (Homo sapiens, UniProt Q8N5J4 1-248); conditions: protein: recombinant; tags: N-terminal GST; dsDNA, one strand shown
T2 sequence: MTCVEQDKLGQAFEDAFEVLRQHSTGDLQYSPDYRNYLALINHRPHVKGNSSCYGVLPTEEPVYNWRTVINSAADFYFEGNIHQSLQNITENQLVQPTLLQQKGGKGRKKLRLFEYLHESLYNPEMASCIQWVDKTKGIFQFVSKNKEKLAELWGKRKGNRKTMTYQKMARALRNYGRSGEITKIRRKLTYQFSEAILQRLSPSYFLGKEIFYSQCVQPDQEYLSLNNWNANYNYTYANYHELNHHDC
Outline: as §1

ELF4 = ELF4 (Homo sapiens, UniProt Q99607 1-663); conditions: protein: recombinant; tags: N-terminal GST; dsDNA, one strand shown
Outline: as §1

ELK4 = molecular target: T3, ELK4 (Homo sapiens, UniProt P28324-2 1-405); conditions: protein: recombinant; tags: N-terminal GST; dsDNA, one strand shown
T3 sequence: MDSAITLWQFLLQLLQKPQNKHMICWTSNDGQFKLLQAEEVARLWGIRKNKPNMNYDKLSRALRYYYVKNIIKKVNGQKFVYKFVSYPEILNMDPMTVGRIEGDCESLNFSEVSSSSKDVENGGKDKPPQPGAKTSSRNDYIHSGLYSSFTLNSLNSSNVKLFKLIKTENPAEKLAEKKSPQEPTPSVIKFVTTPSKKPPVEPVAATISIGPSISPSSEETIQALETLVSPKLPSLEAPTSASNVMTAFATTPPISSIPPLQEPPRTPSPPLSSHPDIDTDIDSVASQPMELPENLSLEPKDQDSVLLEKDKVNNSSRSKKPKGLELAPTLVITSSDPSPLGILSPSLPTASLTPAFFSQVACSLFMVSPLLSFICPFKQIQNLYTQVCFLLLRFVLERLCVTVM
Outline: as §1

ETV2 = molecular target: T4, ETV2 (Homo sapiens, UniProt O00321 1-342); conditions: protein: recombinant; tags: N-terminal GST; dsDNA, one strand shown
T4 sequence: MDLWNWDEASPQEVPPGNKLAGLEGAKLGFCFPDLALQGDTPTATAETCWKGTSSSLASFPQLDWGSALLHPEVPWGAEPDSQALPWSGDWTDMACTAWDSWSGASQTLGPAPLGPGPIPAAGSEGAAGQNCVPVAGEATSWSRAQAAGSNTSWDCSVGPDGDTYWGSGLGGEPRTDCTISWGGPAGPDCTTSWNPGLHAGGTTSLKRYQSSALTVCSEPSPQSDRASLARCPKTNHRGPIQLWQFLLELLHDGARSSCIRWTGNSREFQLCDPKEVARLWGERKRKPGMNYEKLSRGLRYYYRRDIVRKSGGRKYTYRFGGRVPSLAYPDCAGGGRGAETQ
Outline: as §1

ELF3 = molecular target: T5, ELF3 (Homo sapiens, UniProt P78545 1-371); conditions: protein: recombinant; tags: N-terminal GST; dsDNA, one strand shown
T5 sequence: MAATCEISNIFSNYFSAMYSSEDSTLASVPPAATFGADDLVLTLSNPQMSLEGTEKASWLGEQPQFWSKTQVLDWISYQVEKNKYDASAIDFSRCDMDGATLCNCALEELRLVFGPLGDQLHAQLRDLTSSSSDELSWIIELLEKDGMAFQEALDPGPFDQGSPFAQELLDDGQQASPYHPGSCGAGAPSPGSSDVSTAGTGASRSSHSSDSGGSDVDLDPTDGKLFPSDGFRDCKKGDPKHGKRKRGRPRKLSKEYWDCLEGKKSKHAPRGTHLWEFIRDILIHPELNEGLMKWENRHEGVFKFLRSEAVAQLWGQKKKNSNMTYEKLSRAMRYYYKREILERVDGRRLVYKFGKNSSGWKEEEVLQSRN
Outline: as §1

CRX = CRX (Homo sapiens, UniProt O43186 1-299); conditions: protein: recombinant; tags: N-terminal GST; dsDNA, one strand shown
Outline: as §1

ETV1 = ETV1 (Homo sapiens, UniProt P50549 1-477); conditions: protein: recombinant; tags: N-terminal GST; dsDNA, one strand shown
Outline: as §1

ERF = molecular target: T6, ERF (Homo sapiens, UniProt P50548 1-548); conditions: protein: recombinant; tags: N-terminal GST; dsDNA, one strand shown
T6 sequence: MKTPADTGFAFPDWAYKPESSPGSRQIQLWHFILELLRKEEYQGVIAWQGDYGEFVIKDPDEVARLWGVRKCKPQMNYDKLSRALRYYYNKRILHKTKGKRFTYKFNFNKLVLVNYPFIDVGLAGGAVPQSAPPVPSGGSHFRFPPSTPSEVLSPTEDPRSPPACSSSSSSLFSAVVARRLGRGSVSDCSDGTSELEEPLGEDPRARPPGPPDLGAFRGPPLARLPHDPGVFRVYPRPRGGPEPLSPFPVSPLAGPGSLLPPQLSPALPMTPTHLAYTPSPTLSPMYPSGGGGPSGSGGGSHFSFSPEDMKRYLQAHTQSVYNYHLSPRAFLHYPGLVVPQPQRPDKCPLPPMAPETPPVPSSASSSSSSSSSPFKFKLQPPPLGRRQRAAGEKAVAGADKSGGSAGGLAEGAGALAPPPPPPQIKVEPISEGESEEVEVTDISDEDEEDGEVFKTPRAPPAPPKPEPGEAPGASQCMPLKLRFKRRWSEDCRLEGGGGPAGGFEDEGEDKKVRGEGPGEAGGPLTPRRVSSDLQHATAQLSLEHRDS
Outline: as §1

ETV3L = molecular target: T7, ETV3L (Homo sapiens, UniProt Q6ZN32 1-361); conditions: protein: recombinant; tags: N-terminal GST; dsDNA, one strand shown
T7 sequence: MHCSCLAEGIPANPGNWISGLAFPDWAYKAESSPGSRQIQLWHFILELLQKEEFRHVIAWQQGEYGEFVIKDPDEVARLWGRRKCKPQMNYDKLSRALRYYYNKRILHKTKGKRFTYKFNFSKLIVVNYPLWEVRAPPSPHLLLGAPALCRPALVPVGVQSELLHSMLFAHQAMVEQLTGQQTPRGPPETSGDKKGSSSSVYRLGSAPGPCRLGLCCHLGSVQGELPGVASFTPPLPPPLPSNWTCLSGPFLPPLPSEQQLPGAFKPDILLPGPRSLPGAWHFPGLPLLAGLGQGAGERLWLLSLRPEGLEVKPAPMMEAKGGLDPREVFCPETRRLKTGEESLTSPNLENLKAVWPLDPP
Outline: as §1

ETS2 = molecular target: T8, ETS2 (Homo sapiens, UniProt P15036 1-469); conditions: protein: recombinant; tags: N-terminal GST; dsDNA, one strand shown
T8 sequence: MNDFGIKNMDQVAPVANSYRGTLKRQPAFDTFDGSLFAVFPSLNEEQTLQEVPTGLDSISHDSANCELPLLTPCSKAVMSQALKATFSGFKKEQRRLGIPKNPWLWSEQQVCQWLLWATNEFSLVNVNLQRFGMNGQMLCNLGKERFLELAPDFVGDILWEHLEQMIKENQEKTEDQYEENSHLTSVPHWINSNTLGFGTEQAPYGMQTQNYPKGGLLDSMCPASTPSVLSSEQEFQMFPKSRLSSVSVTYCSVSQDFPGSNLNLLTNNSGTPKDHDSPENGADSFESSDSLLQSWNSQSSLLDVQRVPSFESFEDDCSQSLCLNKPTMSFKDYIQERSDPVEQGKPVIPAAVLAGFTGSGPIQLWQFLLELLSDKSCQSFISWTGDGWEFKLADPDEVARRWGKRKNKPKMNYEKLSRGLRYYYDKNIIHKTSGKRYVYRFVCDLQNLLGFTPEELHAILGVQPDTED
Outline: as §1

SPDEF = molecular target: T9, SPDEF (Homo sapiens, UniProt O95238 1-335); conditions: protein: recombinant; tags: N-terminal GST; dsDNA, one strand shown
T9 sequence: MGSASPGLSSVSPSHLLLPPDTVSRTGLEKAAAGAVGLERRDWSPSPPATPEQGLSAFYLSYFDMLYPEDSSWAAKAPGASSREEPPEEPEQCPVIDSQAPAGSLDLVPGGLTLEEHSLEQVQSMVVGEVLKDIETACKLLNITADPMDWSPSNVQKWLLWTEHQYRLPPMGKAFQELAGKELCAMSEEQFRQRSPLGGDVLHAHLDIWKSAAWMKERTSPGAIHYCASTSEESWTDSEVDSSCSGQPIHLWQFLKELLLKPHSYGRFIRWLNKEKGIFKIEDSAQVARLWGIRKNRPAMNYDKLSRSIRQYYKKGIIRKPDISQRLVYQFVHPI
Outline: as §1

ETV7 = molecular target: T10, ETV7 (Homo sapiens, UniProt Q9Y603 1-341); conditions: protein: recombinant; tags: N-terminal GST; dsDNA, one strand shown
T10 sequence: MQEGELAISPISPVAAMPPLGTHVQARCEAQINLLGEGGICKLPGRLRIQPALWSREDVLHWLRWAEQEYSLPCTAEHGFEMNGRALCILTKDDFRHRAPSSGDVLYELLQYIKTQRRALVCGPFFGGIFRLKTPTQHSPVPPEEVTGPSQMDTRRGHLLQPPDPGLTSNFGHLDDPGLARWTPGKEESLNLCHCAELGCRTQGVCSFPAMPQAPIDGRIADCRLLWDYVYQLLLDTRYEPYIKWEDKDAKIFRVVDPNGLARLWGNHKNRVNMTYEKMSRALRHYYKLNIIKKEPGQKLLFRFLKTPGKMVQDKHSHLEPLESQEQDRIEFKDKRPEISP
Outline: as §1

ELF5 = molecular target: T11, ELF5 (Homo sapiens, UniProt Q9UKW6-2 1-255); conditions: protein: recombinant; tags: N-terminal GST; dsDNA, one strand shown
T11 sequence: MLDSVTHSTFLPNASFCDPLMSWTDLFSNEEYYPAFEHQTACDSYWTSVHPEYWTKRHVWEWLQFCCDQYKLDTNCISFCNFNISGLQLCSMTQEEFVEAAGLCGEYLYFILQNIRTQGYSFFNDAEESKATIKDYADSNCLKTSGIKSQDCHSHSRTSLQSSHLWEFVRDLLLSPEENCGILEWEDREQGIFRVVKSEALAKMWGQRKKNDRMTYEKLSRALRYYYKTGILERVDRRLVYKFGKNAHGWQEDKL
Outline: as §1

ETV3 = molecular target: T12, ETV3 (Homo sapiens, UniProt P41162-2 1-143); conditions: protein: recombinant; tags: N-terminal GST; dsDNA, one strand shown
T12 sequence: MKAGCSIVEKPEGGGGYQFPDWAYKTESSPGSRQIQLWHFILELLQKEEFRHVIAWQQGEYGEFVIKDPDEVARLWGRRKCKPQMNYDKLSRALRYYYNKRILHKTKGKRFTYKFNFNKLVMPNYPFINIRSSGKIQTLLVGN
Outline: as §1

ETV6 = ETV6 (Homo sapiens, UniProt P41212 1-452); conditions: protein: recombinant; tags: N-terminal GST; dsDNA, one strand shown
Outline: as §1

Sequence of ETV5 (P41161 whole entry): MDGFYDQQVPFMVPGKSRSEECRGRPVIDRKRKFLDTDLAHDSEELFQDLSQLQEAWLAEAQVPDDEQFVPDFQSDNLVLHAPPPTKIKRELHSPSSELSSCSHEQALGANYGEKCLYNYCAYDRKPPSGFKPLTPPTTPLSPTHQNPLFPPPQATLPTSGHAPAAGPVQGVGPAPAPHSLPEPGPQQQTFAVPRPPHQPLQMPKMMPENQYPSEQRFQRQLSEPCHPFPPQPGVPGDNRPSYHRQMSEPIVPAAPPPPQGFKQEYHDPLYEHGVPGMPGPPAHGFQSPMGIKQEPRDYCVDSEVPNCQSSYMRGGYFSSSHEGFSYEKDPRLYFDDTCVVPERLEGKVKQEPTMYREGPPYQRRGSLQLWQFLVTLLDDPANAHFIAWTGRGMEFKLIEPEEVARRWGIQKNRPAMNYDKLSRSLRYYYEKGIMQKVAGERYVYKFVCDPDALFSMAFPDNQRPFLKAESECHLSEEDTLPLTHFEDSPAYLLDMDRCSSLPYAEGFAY
Sequence of HSF1 (Q00613 whole entry): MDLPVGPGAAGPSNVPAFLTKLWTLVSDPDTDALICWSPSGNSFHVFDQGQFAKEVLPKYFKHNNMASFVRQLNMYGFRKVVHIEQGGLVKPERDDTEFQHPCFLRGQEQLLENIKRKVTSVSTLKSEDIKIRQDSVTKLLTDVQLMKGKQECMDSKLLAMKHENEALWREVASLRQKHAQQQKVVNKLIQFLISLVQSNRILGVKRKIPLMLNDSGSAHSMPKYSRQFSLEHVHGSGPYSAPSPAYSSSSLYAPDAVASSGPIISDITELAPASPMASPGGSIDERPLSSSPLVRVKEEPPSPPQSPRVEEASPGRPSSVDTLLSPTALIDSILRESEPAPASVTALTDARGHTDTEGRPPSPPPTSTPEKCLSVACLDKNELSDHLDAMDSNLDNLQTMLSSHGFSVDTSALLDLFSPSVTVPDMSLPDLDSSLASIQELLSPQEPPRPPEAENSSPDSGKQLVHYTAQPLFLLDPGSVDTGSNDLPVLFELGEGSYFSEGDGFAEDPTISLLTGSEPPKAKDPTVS
Sequence of ETV6 (P41212 whole entry): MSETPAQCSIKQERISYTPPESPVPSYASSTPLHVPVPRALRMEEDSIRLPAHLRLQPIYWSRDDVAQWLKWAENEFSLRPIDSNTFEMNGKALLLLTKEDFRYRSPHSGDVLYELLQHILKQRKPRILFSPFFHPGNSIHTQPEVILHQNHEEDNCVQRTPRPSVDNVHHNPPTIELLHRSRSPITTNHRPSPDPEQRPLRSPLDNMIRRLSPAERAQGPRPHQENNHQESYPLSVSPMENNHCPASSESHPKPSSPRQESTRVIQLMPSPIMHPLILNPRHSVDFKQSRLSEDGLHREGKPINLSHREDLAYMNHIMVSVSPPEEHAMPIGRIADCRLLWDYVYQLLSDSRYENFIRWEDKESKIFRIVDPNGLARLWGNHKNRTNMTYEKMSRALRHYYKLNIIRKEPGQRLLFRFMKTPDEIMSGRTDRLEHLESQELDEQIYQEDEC
Sequence of CRX (O43186 whole entry): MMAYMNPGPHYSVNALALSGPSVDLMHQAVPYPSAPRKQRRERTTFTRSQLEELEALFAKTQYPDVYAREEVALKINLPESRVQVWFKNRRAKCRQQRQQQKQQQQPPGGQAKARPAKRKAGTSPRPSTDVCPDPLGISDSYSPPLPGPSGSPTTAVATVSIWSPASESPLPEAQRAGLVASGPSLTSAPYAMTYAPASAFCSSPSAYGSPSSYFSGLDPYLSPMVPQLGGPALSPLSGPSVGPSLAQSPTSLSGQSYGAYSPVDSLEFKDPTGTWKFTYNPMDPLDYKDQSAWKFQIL
Sequence of ETV1 (P50549 whole entry): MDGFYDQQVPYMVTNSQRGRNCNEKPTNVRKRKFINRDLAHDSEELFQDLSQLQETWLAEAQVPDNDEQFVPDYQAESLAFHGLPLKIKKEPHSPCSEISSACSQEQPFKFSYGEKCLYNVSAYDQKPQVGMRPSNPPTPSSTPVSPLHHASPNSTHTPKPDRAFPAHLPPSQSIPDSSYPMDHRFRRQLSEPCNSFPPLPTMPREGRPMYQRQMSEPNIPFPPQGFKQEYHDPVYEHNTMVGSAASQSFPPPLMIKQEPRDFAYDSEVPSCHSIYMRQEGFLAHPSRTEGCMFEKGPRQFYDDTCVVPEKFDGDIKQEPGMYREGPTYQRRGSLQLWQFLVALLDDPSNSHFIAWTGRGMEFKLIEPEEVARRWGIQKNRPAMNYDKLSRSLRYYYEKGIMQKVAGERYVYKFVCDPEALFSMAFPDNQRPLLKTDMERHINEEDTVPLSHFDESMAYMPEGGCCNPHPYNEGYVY
Sequence of ELF4 (Q99607 whole entry): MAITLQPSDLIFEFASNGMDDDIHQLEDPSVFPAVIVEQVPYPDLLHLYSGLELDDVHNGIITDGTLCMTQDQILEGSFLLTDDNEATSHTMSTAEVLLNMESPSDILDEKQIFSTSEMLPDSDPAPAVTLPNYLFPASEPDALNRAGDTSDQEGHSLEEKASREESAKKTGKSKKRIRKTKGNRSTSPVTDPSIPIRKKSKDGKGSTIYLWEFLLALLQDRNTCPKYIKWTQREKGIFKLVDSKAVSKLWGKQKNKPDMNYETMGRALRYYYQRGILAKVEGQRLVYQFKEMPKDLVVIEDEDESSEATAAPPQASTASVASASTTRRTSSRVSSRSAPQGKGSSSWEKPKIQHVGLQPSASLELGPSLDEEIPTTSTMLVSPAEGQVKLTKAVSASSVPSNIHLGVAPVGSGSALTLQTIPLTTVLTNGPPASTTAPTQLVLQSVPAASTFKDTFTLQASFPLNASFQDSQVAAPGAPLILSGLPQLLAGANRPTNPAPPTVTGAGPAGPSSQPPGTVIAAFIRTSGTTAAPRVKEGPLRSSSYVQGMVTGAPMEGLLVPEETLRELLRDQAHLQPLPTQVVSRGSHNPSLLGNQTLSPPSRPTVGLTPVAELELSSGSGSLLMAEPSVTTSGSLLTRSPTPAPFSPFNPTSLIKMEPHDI

For ACTATT, the binding signal (FEV) was 1.25 fold enrichment (6-mer frequency, TF over GST control), the binding signal (ETV5) was 1.22 fold enrichment (6-mer frequency, TF over GST control) and the binding signal (HSF1) was 1.33 fold enrichment (6-mer frequency, TF over GST control). For the same sequence, the binding signal (SPIC) was 1.44 fold enrichment (6-mer frequency, TF over GST control), the binding signal (ELF4) was 1.3 fold enrichment (6-mer frequency, TF over GST control) and the binding signal (ELK4) was 1.35 fold enrichment (6-mer frequency, TF over GST control). The binding signal (ETV2) was 1.31 fold enrichment (6-mer frequency, TF over GST control), the binding signal (ELF3) was 1.32 fold enrichment (6-mer frequency, TF over GST control) and the binding signal (CRX) was 1.28 fold enrichment (6-mer frequency, TF over GST control). The binding signal (ETV1) was 1.28 fold enrichment (6-mer frequency, TF over GST control), the binding signal (ERF) was 1.22 fold enrichment (6-mer frequency, TF over GST control) and the binding signal (ETV3L) was 1.27 fold enrichment (6-mer frequency, TF over GST control). For the same sequence, the binding signal (ETS2) was 1.37 fold enrichment (6-mer frequency, TF over GST control), the binding signal (SPDEF) was 1.13 fold enrichment (6-mer frequency, TF over GST control) and the binding signal (ETV7) was 1.32 fold enrichment (6-mer frequency, TF over GST control). The binding signal (ELF5) was 1.29 fold enrichment (6-mer frequency, TF over GST control), the binding signal (ETV3) was 1.35 fold enrichment (6-mer frequency, TF over GST control) and the binding signal (ETV6) was 1.43 fold enrichment (6-mer frequency, TF over GST control).
